Several values for one entry are separate records, joined by “and”; a condition that tells them apart may be missing. Identical values can stand only once. Results filed as inconclusive are left out. Activity calls are given as the source filed them. Rule for the calls, unless noted: active = hit-call score of the fitted dose curve at least 0.9, where 1 is the maximum; inactive = score below 0.9.
What was measured:
[1] = biological target: Glucocorticoid receptor (Homo sapiens) (UniProt P04150); assay: ATG_GR_TRANS: Attagene TRANS-FACTORIAL HepG2 Assay for human Glucocorticoid Receptor (GR) (AID 2282978; active = hit-call score of the fitted dose curve at least 0.9, where 1 is the maximum;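 note: activators score as hits since higher reporter transcript over DMSO is fitted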); settings: HepG2 Attagene TRANS GR reporter, mRNA transcription
How it was run: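 Fluorescent capillary-electrophoresis quantitation of reporter mRNA is the readout, taken 24 h after dosing human HepG2 cells carrying transiently transfected GAL4-UAS reporter units activated by chimeric NR-GAL4 fusions; activity scored as induction over DMSO.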

[2] = biological target: Oxysterols receptor LXR-alpha (Homo sapiens) (UniProt Q13133); assay: ATG_LXRa_TRANS: Attagene TRANS-FACTORIAL HepG2 Assay for human Liver X Receptor alpha (LXRa) (AID 2282980; active = hit-call score of the fitted dose curve at least 0.9, where 1 is the maximum); settings: HepG2 Attagene TRANS reporter, LXRa transactivation
How it was run: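 Transfect HepG2 with GAL4-UAS multiplex reporter constructs (TRANS format, chimeric receptor-GAL4); treat 24 h; extract RNA, reverse-transcribe, PCR-amplify, FAM-label, HpaI-digest; resolve fragments by capillary electrophoresis. Upward response vs DMSO.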

[3] = biological target: Oxysterols receptor LXR-beta (Homo sapiens) (UniProt P55055); assay: ATG_LXRb_TRANS: Attagene TRANS-FACTORIAL HepG2 Assay for human Liver X Receptor beta (LXRb) (AID 2282981; active = hit-call score of the fitted dose curve at least 0.9, where 1 is the maximum); settings: HepG2 Attagene TRANS GAL4-LXRb reporter, mRNA
How it was run: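 Liver-derived HepG2 cells transfected with Gal4-responsive reporters were dosed for 24 h. Activation was scored as rise in reporter mRNA, by RT-PCR and capillary electrophoresis, above DMSO baseline.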

[4] = biological target: Hepatocyte nuclear factor 4-alpha (Homo sapiens) (UniProt P41235); assay: ATG_HNF4a_TRANS: Attagene TRANS-FACTORIAL HepG2 Assay for human Hepatocyte Nuclear Factor 4 alpha (HNF4a) (AID 2282982; active = hit-call score of the fitted dose curve at least 0.9, where 1 is the maximum); settings: HepG2 HNF4a transactivation reporter, mRNA readout
How it was run: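 Using HepG2 liver cells transfected with GAL4-UAS reporter units, chemical-induced mRNA increases were assessed after 24 hours. Fluorescent RT-PCR fragments were separated by capillary electrophoresis and compared with DMSO negative controls.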

[5] = ATG_M_06_TRANS: Attagene TRANS-FACTORIAL HepG2 Assay for M06 Transcription Factor (Internal Marker) (AID 2282983; active = hit-call score of the fitted dose curve at least 0.9, where 1 is the maximum); settings: HepG2 Attagene TRANS M06 internal marker reporter
How it was run: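 Background control endpoint: reporter mRNA from transiently transfected HepG2 after 24 h dosing, detected by RT-PCR with capillary electrophoresis fluorescence. Analysed for gain versus DMSO.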

[6] = ATG_M_32_TRANS: Attagene TRANS-FACTORIAL HepG2 Assay for M32 Transcription Factor (Internal Marker) (AID 2282984; active = hit-call score of the fitted dose curve at least 0.9, where 1 is the maximum); settings: HepG2 Attagene TRANS M32 internal marker reporter
How it was run: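 Fluorescence-detected mRNA induction, HepG2 liver cells, 24 h after dosing. Multiple GAL4-UAS reporter units introduced by transient transfection; background-control endpoint analysed for gain of signal against DMSO.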

[7] = biological target: Nuclear receptor subfamily 4 group A member 2 (Homo sapiens) (UniProt P43354); assay: ATG_NURR1_TRANS: Attagene TRANS-FACTORIAL HepG2 Assay for human Nuclear Receptor Related Protein 1 (NURR1) (AID 2282985; active = hit-call score of the fitted dose curve at least 0.9, where 1 is the maximum); settings: HepG2 Attagene TRANS reporter, mRNA readout
How it was run: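 Chimeric NR-Gal4 proteins were expressed in human HepG2 cells bearing GAL4-UAS reporter units, and induced reporter mRNA was quantified 24 h post-dosing by RT-PCR and capillary electrophoresis.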

[8] = biological target: Transcriptional activator Myb (Homo sapiens) (UniProt P10242); assay: ATG_Myb_CIS: Attagene CIS-FACTORIAL HepG2 Assay for human Myeloblastosis (Myb) Proto-Oncogene Transcription Factor (AID 2282986); settings: HepG2 Attagene CIS-FACTORIAL Myb reporter transcription; actives raise or lower the signal
How it was run: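 Reporter transcript levels, quantified by fluorescent RT-PCR and capillary electrophoresis, serve as the read-out. Transfected HepG2 cells carrying cis-promoter reporter units are dosed for 24 hours, and curves are fitted bidirectionally against DMSO controls.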

[9] = biological target: Nuclear respiratory factor 1 (Homo sapiens) (UniProt Q16656); assay: ATG_NRF1_CIS: Attagene CIS-FACTORIAL HepG2 Assay for human Nuclear Respiratory Factor 1 (NRF1) Orphan Gene (AID 2282987); settings: HepG2 NRF1 cis-element reporter, Attagene multiplex; actives raise or lower the signal
How it was run: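 Multiplexed cis-reporter assay, HepG2 cells, 24 h treatment. Total RNA → oligo(dT) RT → PCR with reporter-specific primers → 6-FAM primer extension → HpaI cut → CE. Bidirectional fit vs DMSO.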

[10] = ATG_NFI_CIS: Attagene CIS-FACTORIAL HepG2 Assay for human Nuclear Factor I (NFI) (AID 2282989); settings: HepG2 cis-regulatory reporter, NFI response element transcription; actives raise or lower the signal
How it was run: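 HepG2 cells transiently transfected with cis-element-driven multiplexed reporter transcription units, dosed for 24 h. Reporter mRNA quantified by RT-PCR, fluorescent labelling, HpaI digestion and capillary electrophoresis; bidirectional fit versus DMSO baseline.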

[11] = biological target: Myc proto-oncogene protein (Homo sapiens) (UniProt P01106); assay: ATG_Myc_CIS: Attagene CIS-FACTORIAL HepG2 Assay for human Myelocytomatosis (Myc) Proto-Oncogene Transcription Factor (AID 2282990); settings: HepG2, Attagene cis-reporter transcription factor activity; actives raise or lower the signal
How it was run: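 Multiplexed cis-reporter transcription in HepG2 cells after 24 h chemical treatment. Reporter mRNA measured by RT-PCR and capillary electrophoresis fluorescence; activity fitted bidirectionally against DMSO control.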

[12] = ATG_NF_kB_CIS: Attagene CIS-FACTORIAL HepG2 Assay for human Nuclear Factor Kappa B (NF-kB) (AID 2282991); settings: HepG2 Attagene cis-factorial NF-kB reporter mRNA; actives raise or lower the signal
How it was run: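 Transient MRTU transfection of human HepG2 liver cells → 24 h chemical exposure → total RNA, oligo(dT) RT → PCR, 6-FAM primer extension, HpaI digest 2 h 37 C → CE fragment analysis. Bidirectional fitting, DMSO negative control.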

[13] = ATG_NRF2_ARE_CIS: Attagene CIS-FACTORIAL HepG2 Assay for human Nuclear Factor Erythroid 2 Related Factor 2 (NFR2) response to Antioxidant Response Elements (ARE) (AID 2282992); settings: HepG2 Attagene ARE/NRF2 reporter, transcription factor activity; actives raise or lower the signal
How it was run: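 Using transiently transfected HepG2 cells exposed for 24 h, reporter mRNA levels were determined by RT-PCR with fluorescent primer extension and capillary electrophoresis, analysed for gain or loss of signal against DMSO.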

[14] = ATG_Oct_MLP_CIS: Attagene CIS-FACTORIAL HepG2 Assay for human Octamer-Binding Transcription Factor (Oct) (AID 2282993); settings: HepG2 Attagene cis-factorial Oct reporter, mRNA; actives raise or lower the signal
How it was run: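 HepG2 cells transiently transfected with cis-promoter-driven multiplexed reporter transcription units, dosed for 24 h. Reporter mRNA quantified by RT-PCR, fluorescent labelling, HpaI digestion and capillary electrophoresis; bidirectional fits versus DMSO baseline.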

[15] = biological target: Cellular tumor antigen p53 (Homo sapiens) (UniProt P04637); assay: ATG_p53_CIS: Attagene CIS-FACTORIAL HepG2 Assay for human p53 Transcription Factor (AID 2282994); settings: HepG2 p53 cis-element reporter, Attagene mRNA; actives raise or lower the signal
How it was run: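 In HepG2 cells, reporter transcription units under cis-regulatory promoters were transiently introduced. Following 24 h treatment, RNA was processed to labelled, digested cDNA fragments read by capillary electrophoresis; fitting was bidirectional versus DMSO.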

[16] = biological target: Bile acid receptor (Homo sapiens) (UniProt Q96RI1); assay: ATG_FXR_TRANS: Attagene TRANS-FACTORIAL HepG2 Assay for Farnesoid X Receptor (FXR) (AID 2282979; active = hit-call score of the fitted dose curve at least 0.9, where 1 is the maximum;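 note: hits raise reporter mRNA above DMSO so AC50 marks FXR activation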); settings: HepG2 Attagene TRANS FXR-GAL4 reporter transcription
How it was run: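 Transient transfection of HepG2 with multiplexed GAL4-UAS reporter units; exogenous FXR-GAL4 chimera. Dose 24 h → TriZol RNA → oligo(dT) RT → PCR, 6-FAM primer extension, HpaI cut → CE. Gain vs DMSO.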

[17] = BSK_3C_TissueFactor: BioMAP Diversity Plus: 3C Assay for Tissue Factor Biomarker Activity (AID 2282997); settings: BioMAP 3C HUVEC, tissue factor biomarker readout; actives raise or lower the signal
How it was run: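 After a 24 h chemical exposure of primary human umbilical vein endothelial cells, Tissue Factor levels were quantified by ELISA.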

[18] = BSK_3C_uPAR: BioMAP Diversity Plus: 3C Assay for Urokinase-type plasminogen activator receptor (uPAR) Biomarker Activity (AID 2282998); settings: BioMAP 3C HUVEC, uPAR biomarker ELISA; actives raise or lower the signal
How it was run: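 Human umbilical vein endothelial primary cells were exposed to test chemical for 24 h. Cell-surface uPAR was then quantified by ELISA, and responses were fitted bidirectionally against DMSO as negative control and baseline.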

[19] = BSK_3C_VCAM1: BioMAP Diversity Plus: 3C Assay for Vascular cell adhesion molecule 1 (VCAM1) Biomarker Activity (AID 2282999); settings: BioMAP 3C HUVEC, VCAM1 ELISA, cytokine-stimulated; actives raise or lower the signal
How it was run: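 Vascular primary endothelium (human umbilical vein) was exposed to chemicals and assayed 24 h later. VCAM-1 levels came from ELISA, with DMSO serving as baseline for bidirectional fitting.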

[20] = BSK_4H_Eotaxin3: BioMAP Diversity Plus: 4H Assay for Eotaxin 3 Biomarker Activity (AID 2283000); settings: primary human endothelial cells (HUVEC); actives raise or lower the signal
How it was run: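 Chemicals were added to human umbilical vein endothelium cultures, and Eotaxin-3 was quantified by ELISA at 24 h. Values were derived by bidirectional fitting with DMSO serving as negative control and activity baseline.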

Measured: AC50

Sequence of Glucocorticoid receptor (Homo sapiens) (P04150 whole entry, looked up, the tested form may be a part): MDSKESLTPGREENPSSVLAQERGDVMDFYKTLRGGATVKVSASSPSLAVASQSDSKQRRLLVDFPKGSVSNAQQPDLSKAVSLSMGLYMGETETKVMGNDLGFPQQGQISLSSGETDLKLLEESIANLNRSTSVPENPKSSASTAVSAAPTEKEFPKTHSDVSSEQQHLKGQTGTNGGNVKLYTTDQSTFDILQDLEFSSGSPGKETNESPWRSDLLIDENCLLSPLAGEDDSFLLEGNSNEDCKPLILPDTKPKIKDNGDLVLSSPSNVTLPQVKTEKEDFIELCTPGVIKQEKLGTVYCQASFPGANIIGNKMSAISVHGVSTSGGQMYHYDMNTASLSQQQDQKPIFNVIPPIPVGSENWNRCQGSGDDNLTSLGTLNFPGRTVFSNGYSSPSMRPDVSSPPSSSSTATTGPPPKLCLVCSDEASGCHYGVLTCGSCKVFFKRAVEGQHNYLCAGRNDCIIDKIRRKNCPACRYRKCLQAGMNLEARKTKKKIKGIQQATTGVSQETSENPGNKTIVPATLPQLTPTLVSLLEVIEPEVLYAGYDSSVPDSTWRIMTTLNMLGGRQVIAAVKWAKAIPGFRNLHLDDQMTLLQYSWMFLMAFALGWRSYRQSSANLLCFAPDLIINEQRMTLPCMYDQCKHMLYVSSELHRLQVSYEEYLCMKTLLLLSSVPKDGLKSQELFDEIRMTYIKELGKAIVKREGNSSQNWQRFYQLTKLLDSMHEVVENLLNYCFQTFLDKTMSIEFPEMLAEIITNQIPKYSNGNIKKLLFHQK
Sequence of Oxysterols receptor LXR-beta (Homo sapiens) (P55055 whole entry, looked up, the tested form may be a part): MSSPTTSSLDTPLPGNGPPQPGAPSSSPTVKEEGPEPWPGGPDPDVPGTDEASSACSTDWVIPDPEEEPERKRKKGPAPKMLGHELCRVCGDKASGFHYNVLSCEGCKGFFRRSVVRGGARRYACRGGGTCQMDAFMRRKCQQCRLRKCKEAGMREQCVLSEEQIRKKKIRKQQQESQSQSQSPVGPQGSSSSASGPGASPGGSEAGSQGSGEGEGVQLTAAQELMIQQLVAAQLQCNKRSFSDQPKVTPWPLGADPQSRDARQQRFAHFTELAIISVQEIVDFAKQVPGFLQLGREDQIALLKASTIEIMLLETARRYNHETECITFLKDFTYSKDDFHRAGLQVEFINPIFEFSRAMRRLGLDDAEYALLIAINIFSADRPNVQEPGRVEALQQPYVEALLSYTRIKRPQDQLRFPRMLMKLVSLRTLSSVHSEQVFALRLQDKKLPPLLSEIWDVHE
Sequence of Transcriptional activator Myb (Homo sapiens) (P10242 whole entry, looked up): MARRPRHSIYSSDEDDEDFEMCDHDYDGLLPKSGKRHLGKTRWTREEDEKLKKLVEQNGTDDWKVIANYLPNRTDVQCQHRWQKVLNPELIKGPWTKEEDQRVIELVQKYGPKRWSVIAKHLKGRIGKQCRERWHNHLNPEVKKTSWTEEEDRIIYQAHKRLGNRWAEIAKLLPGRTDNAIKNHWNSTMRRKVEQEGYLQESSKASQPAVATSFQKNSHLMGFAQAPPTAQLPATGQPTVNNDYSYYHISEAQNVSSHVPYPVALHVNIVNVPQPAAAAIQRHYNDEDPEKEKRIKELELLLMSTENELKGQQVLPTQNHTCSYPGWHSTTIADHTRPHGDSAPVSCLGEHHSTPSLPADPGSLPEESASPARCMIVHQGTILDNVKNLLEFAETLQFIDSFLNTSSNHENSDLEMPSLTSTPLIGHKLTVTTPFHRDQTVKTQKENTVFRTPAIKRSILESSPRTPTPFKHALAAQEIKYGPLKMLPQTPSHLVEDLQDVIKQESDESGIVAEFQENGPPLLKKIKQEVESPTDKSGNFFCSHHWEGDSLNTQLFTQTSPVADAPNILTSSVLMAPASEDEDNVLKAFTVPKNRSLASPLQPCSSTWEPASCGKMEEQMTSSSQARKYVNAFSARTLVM
Sequence of Oxysterols receptor LXR-alpha (Homo sapiens) (Q13133 whole entry, looked up, the tested form may be a part): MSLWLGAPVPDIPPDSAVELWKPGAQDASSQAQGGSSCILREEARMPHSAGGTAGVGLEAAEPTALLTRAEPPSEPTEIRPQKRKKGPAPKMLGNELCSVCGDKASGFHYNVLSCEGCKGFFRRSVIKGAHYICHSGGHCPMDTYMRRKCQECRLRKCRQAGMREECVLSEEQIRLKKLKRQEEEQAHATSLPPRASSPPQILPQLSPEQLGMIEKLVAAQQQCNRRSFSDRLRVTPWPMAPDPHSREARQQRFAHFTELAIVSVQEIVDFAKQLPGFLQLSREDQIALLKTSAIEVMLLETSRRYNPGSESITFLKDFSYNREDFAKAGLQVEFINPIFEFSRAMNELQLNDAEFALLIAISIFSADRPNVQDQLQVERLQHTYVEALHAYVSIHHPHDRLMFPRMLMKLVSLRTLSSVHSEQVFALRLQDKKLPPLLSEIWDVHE
Sequence of Nuclear receptor subfamily 4 group A member 2 (Homo sapiens) (P43354 whole entry, looked up, the tested form may be a part): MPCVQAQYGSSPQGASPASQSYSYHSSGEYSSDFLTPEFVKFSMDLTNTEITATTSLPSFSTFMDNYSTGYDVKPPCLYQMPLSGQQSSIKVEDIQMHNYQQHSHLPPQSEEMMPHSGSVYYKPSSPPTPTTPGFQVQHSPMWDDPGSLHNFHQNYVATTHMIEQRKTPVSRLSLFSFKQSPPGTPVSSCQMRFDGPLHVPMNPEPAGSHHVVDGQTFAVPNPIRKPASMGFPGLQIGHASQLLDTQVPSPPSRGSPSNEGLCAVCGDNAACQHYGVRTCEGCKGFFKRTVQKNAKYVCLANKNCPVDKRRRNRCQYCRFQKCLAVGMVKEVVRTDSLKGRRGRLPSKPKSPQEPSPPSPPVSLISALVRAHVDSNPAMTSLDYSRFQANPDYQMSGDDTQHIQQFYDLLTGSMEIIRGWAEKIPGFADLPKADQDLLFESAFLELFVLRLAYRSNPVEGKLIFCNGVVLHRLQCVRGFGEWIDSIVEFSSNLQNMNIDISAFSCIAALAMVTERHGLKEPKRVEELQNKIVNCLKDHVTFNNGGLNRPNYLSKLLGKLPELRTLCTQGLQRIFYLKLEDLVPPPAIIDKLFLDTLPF
Sequence of Myc proto-oncogene protein (Homo sapiens) (P01106 whole entry, looked up): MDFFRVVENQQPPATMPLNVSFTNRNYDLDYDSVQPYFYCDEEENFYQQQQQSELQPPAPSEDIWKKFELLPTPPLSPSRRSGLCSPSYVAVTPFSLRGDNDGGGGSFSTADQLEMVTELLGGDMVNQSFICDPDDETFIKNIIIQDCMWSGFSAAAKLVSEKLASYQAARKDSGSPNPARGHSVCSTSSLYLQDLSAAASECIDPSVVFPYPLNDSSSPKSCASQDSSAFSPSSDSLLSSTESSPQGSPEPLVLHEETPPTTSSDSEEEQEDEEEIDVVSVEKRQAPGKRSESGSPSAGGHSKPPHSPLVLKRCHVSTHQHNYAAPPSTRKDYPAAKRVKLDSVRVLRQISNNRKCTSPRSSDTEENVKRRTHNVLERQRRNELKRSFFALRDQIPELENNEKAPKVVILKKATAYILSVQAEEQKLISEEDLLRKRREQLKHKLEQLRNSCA
Sequence of Cellular tumor antigen p53 (Homo sapiens) (P04637 whole entry, looked up, the tested form may be a part): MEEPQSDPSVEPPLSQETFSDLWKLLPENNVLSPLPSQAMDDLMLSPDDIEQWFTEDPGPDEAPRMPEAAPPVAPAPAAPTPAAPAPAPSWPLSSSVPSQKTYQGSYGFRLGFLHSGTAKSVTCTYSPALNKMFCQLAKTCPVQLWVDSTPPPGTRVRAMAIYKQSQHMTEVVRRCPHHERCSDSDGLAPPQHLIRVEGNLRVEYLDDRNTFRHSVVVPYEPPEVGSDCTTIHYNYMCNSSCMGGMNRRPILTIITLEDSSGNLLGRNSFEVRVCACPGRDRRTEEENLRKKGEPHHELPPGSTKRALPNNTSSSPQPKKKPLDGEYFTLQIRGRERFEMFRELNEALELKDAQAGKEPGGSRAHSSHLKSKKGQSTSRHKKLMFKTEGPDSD
Sequence of Nuclear respiratory factor 1 (Homo sapiens) (Q16656 whole entry, looked up): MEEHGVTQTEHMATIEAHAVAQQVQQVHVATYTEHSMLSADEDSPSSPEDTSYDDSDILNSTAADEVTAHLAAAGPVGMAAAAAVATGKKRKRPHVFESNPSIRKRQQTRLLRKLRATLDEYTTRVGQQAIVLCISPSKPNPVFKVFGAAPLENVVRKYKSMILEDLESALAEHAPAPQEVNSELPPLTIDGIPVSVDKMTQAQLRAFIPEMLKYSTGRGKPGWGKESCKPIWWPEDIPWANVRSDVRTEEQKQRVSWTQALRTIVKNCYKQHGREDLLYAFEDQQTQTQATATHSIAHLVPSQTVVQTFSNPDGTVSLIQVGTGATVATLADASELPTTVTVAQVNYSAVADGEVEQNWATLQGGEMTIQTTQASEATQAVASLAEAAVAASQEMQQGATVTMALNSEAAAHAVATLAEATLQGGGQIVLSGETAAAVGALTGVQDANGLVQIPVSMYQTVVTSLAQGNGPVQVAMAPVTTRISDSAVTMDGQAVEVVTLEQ
Sequence of Bile acid receptor (Homo sapiens) (Q96RI1 whole entry, looked up, the tested form may be a part): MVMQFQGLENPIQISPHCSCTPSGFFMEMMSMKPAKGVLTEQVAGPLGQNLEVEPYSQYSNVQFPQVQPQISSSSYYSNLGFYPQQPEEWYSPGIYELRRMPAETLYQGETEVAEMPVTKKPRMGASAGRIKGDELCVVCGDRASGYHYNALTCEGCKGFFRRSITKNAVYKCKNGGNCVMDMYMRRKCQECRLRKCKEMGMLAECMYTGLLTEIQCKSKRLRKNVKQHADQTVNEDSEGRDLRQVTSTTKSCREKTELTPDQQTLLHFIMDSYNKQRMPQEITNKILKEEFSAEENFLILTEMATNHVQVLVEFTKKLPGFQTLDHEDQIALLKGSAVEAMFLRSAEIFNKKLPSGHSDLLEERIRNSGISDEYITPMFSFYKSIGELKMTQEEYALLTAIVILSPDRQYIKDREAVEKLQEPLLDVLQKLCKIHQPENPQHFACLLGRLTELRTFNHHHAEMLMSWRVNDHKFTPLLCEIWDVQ

CCC(C)OC(=O)c1ccc(O)cc1 (stereo not given)
active: [13] 100 µM
not listed: [15] | [16] | [17] | [18] | [19] | [20]
inactive: all other assays above

O=C(Nc1ccccc1)c1ccccc1O
active: [14] 48.3 µM
not listed: [6] | [12] | [16] | [17] | [18] | [19] | [20]
inactive: all other assays above

CCOc1nc(F)cc2nc(S(=O)(=O)Nc3c(Cl)cccc3C(=O)OC)nn12
not listed: [2] | [6] | [7] | [13] | [14]
inactive: all other assays above

CCN(CCC#N)c1ccc(N=Nc2c(Cl)cc([N+](=O)[O-])cc2Cl)cc1
not listed: [6] | [12] | [17] | [18] | [19] | [20]
inactive: all other assays above

Cc1cnc(NC(=O)C2=C(O)c3ccccc3S(=O)(=O)N2C)s1
not listed: [3] | [4] | [17] | [18] | [19] | [20]
inactive: all other assays above

c1ccc2c(c1)ccc1cc3c(ccc4ccccc43)cc12
active: [13] 0.12 µM | [17] 15 nM and 41.3 nM | [20] 15 nM and 37.3 nM
not listed: [5] | [12]
inactive: all other assays above

C=C(C)c1cccc(C(C)(C)N=C=O)c1
not listed: [7] | [16] | [17] | [18] | [19] | [20]
inactive: all other assays above

COC(=O)C1=C(C)NC(C)=C(C(=O)OCC(C)C)C1c1ccccc1[N+](=O)[O-] (stereo not given)
active: [9] 15.4 µM
not listed: [3] | [17] | [18] | [19] | [20]
inactive: all other assays above

Nc1nc2ccccc2[nH]1
not listed: [4] | [12] | [15] | [17] | [18] | [19] | [20]
inactive: all other assays above
